The values that follow come from PubChem BioAssay (Tox21).

Inconclusive results are not listed. Calls of active or inactive are those of the source. Unless noted, the call rests on the fitted dose curve.

Assay [1] can be described thus: Nuclear factor erythroid 2-related factor 2/antioxidant responsive element (Nrf2/ARE) small molecule agonists: qHTS cell viability counter screen in human keratinocytes (AID 1919968; active means well fitted curve in the direction sought with a large enough effect in the repeat runs; an effect the other way counts as inactive or inconclusive; further: nearly all actives have a fitted effect of over 55% in size; further: potency means the concentration at half of the fitted maximal effect). In outline:
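Cytotoxicity was multiplexed with the Nrf2/ARE luciferase assay in the same wells. Stably transfected HaCaT keratinocytes were treated with test compounds for 23 h at 37 C. Cell viability was then measured by CellTiter-Fluor fluorescence.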

The nature of assay [2]: Nuclear factor erythroid 2-related factor 2/antioxidant responsive element (Nrf2/ARE) small molecule agonists: luciferase reporter gene qHTS assay in human keratinocytes (AID 1919969). Further: nearly all actives have a fitted effect of over 35% in size. Further: potency means the concentration at half of the fitted maximal effect.
In assay [3] the target is KiSS-1 receptor (Homo sapiens) (UniProt Q969F8). Nature of the assay: Human kisspeptin (KISS1R) small molecule agonists, calcium flux assay in KISS1R-HEK293 cells (AID 1920064; active means well fitted curve in the direction sought with a large enough effect in the repeat runs; an effect the other way counts as inactive or inconclusive). In outline:
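Agonist activity is monitored as intracellular calcium rise in engineered HEK293 cells carrying human KISS1R. Cells are dye-loaded for 1 h at 37 C before compound addition, and fluorescence is recorded for 3 min.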
For orientation: Calcium flux is commonly read through the fluorescence of an indicator in the cells.

Assay [4] is described as follows: G protein-coupled receptor (GPCR) small molecule agonists, calcium flux assay: HEK293 wild type cell line counter screen (AID 1920065). The gist of the method:
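Seed cells, incubate 18 h (37 C, 5% CO2); add calcium dye, 1 h at 37 C; pin-transfer compounds, ATP control or DMSO; read fluorescence 480/540 nm each second for 3 min.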

Assay [5] can be described thus: p53 small molecule agonists, cell-based qHTS assay with human liver microsomes (AID 1963577).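 Further: p53 response element beta-lactamase reporter cells with liver microsomes plus NADPH.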 In outline: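 With metabolic activation: human liver microsomes (0.5 mg/mL final) plus NADPH (0.5 mg/mL final) added alongside compounds to p53RE-bla cells; 16 h 37 C exposure; beta-lactamase read by LiveBLAzer fluorescence.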
A general note: In qHTS, concentration-response curves come from the screen itself.

Assay [6] is described as follows: p53 small molecule agonists, cell-based qHTS assay with human liver microsomes: qHTS cell viability counter screen (AID 1963579). Further: nearly all actives have a fitted effect of over 45% in size. Further: potency means the concentration at half of the fitted maximal effect. The gist of the method: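 Metabolic activation used human liver microsomes and NADPH, both 0.5 mg/mL final, over 16 hours at 37 C on p53RE-bla cells (4,000/well). Cytotoxicity measured by CellTiter-Glo luminescence, 30 min at room temperature.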

Assay [7] is described as follows: p53 small molecule agonists, cell-based qHTS assay with rat liver microsomes: qHTS cell viability counter screen (AID 1963580). Further: nearly all actives have a fitted effect of over 45% in size. Further: potency means the concentration at half of the fitted maximal effect. In outline: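 After the beta-lactamase ratio was read, CellTiter-Glo was added to the same wells and luminescence measured at 30 min; cells had been treated 16 h at 37 C with compounds, rat liver microsomes and NADPH (0.5 mg/mL final each).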

Assay [8] is described as follows: p53 small molecule agonists, cell-based qHTS assay: qHTS cell viability counter screen (AID 1963581). Further: nearly all actives have a fitted effect of over 45% in size. Further: potency means the concentration at half of the fitted maximal effect. The gist of the method:
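Viability was counter-screened in parallel with the p53 agonist reporter by measuring intracellular ATP luminescence in the same HCT-116 p53RE-bla wells after 16 h compound treatment at 37 C.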

Assay [9] in a line: p53 small molecule agonists, cell-based qHTS assay (AID 1963582; active means well fitted activation curve with a large enough effect in the signal ratio in the repeat runs, not every such curve was filed as active; the % refers to the signal ratio). In outline:
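Cells carrying a p53-responsive bla reporter are treated with test compounds for 16 h at 37 C; beta-lactamase activity is then detected with LiveBLAzer B/G FRET substrate after 2 h at room temperature.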

Assay [10] has as its target 5-hydroxytryptamine receptor 2A (Homo sapiens) (UniProt P28223). Nature of the assay: 5-hydroxytryptamine receptor 2A (HTR2A) small molecule antagonists, cell-based qHTS assay (AID 1963586). Further: nearly all actives have a fitted effect of over 45% in size. In outline:
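CHO cells stably expressing human HTR2A were plated for 18 h at 37 C, then loaded with calcium dye for 1 h. Compounds were preincubated 5 min at room temperature before DOI (4 nM solution) was added. Kinetic fluorescence was read for 3 min.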

The target is the same in assay [11]. Nature of the assay: 5-hydroxytryptamine receptor 2A (HTR2A) small molecule agonists, cell-based qHTS assay (AID 1963587). Further: nearly all actives have a fitted effect of over 30% in size. Further: potency means the concentration at half of the fitted maximal effect. The gist of the method:
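CHO cells stably expressing human HTR2A, plated 18 h, loaded with calcium dye 1 h at 37 C. Agonist mode: compounds added and intracellular calcium fluorescence recorded kinetically for 2 min at 1 sec intervals.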

The target of assay [12] is Muscarinic acetylcholine receptor M1 (Homo sapiens) (UniProt P11229). As to the kind of experiment: Cholinergic receptor muscarinic 1 (CHRM1) small molecule antagonists, cell-based qHTS assay (AID 1963588). Further: nearly all actives have a fitted effect of over 40% in size. Further: potency means the concentration at half of the fitted maximal effect. In outline: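 Compounds were tested at 15 concentrations in three independent runs. Dye-loaded CHRM1-CHO cells were exposed 5 min at room temperature before stimulation by acetylcholine added at 50nM. Intracellular calcium was read kinetically on FDSS for 3 min.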
Muscarinic acetylcholine receptor M1 (Homo sapiens), sequence (P11229 whole entry, looked up): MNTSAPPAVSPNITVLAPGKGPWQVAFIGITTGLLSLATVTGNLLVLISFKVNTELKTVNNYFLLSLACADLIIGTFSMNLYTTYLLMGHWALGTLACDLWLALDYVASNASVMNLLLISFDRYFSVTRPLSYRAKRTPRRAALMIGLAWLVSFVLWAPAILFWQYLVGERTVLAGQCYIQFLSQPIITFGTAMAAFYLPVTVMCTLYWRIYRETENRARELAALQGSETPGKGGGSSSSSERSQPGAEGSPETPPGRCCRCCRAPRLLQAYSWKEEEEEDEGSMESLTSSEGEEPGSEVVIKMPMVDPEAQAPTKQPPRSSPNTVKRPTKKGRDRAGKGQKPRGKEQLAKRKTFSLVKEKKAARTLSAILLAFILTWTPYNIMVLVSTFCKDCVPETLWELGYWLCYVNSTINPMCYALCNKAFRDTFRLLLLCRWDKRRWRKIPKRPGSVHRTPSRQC

The target is the same in assay [13]. As to the kind of experiment: Cholinergic receptor muscarinic 1 (CHRM1) small molecule agonists, cell-based qHTS assay (AID 1963589). Further: nearly all actives have a fitted effect of over 35% in size. In outline: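 Cells were plated and incubated 18 h at 37 C/5% CO2, loaded with calcium dye for 1 h at 37 C, then treated with compounds in DMSO. Fluorescence was recorded kinetically at 1 sec intervals.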
For assay [14], the target named is Beta-2 adrenergic receptor (Homo sapiens) (UniProt P07550). As to the kind of experiment: Adrenergic beta2 receptor (ADRB2) small molecule antagonists, cell-based qHTS assay (AID 1963592). Further: series mostly up to about 92 µM; nearly all actives have a fitted effect of over 50% in size. In outline:
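Assay format: CHO-ADRB2 cells, 18-20hr seeding at 37C/5% CO2, then compound plus 1nM isoproterenol agonist mix for 0.5hr RT. Homogeneous time-resolved fluorescence cAMP detection after 1hr, expressed as 665/615 nm ratio.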

For assay [15] the target is unchanged. As to the kind of experiment: Adrenergic beta2 receptor (ADRB2) small molecule agonists, cell-based qHTS assay (AID 1963593).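 Further: CHO cells stably overexpressing human ADRB2.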 In outline:
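CHO cells stably over-expressing ADRB2 were plated overnight at 37C, then dosed with compounds plus a stimulation mix containing 100uM IBMX and 25uM Ro-20-1724 for 0.5hr at room temperature. cAMP was measured by HTRF competition, 1hr.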

Assay [16] concerns the target D(2) dopamine receptor (Homo sapiens) (UniProt P14416). As to the kind of experiment: Dopamine D2 receptor (DRD2) small molecule agonists, cell-based qHTS assay (AID 1963594). Further: nearly all actives have a fitted effect of over 35% in size. Further: potency means the concentration at half of the fitted maximal effect. In outline:
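HEK293 cells stably expressing human DRD2, pre-treated with PDE inhibitor Ro20-1724 (0.1 mM final) and compound 10 min at room temperature, then stimulated with NKH477 (200nM […]) for 30 min. cAMP read by HTRF (665/620 nm).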

For assay [17] the target is unchanged. As to the kind of experiment: Dopamine D2 receptor (DRD2) small molecule antagonists, cell-based qHTS assay (AID 1963595; active means well fitted inhibition curve with a large enough effect in the signal ratio in the repeat runs, with a control signal flat; the % refers to the signal ratio). The gist of the method: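 HTRF cAMP read-out at 665 and 620 nm emission (340 nm excitation). Antagonist mode: compounds were tested against 12 nM quinpirole in DRD2-HEK293 cells, with 200 nM NKH477 raising cAMP and 0.1 mM Ro20-1724 blocking its breakdown.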

Assay [18] can be described thus: p53 small molecule agonists, cell-based qHTS assay with rat liver microsomes (AID 1963578). The gist of the method:
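Metabolic activation by rat liver microsomes and NADPH, each 0.5 mg/mL final, added right after compounds to p53RE-bla reporter cells (4,000/well, plated 5 h earlier). 16 h at 37 C, then LiveBLAzer substrate for 2 h at room temperature in the dark; fluorescence read-out.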

Assay [19] can be described thus: cAMP Responsive Elements (CRE) small molecule agonists, cell-based qHTS assay (AID 1963590). The gist of the method: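 Cells carrying a CRE-driven beta-lactamase reporter (HEK 293T) are seeded, incubated overnight (18 h), and treated with test compounds for 3 h at 37 C; reporter activity is then detected with a FRET substrate after 2 h at room temperature.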
Assay [20] is described as follows: cAMP Responsive Elements (CRE) small molecule antagonists, cell-based qHTS assay (AID 1963591; active means well fitted inhibition curve with a large enough effect in the signal ratio in the repeat runs, not every such curve was filed as active; the % refers to the signal ratio). The gist of the method: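 Cells (CRE-bla HEK 293T, DMEM with 10% dialyzed FBS and 25 mM HEPES) are seeded and incubated 18 h. Compounds are added with NKH477 agonist at 0.25 uM final for 3 h, then FRET substrate for 2 h.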

5-hydroxytryptamine receptor 2A (Homo sapiens), sequence (P28223 whole entry, looked up): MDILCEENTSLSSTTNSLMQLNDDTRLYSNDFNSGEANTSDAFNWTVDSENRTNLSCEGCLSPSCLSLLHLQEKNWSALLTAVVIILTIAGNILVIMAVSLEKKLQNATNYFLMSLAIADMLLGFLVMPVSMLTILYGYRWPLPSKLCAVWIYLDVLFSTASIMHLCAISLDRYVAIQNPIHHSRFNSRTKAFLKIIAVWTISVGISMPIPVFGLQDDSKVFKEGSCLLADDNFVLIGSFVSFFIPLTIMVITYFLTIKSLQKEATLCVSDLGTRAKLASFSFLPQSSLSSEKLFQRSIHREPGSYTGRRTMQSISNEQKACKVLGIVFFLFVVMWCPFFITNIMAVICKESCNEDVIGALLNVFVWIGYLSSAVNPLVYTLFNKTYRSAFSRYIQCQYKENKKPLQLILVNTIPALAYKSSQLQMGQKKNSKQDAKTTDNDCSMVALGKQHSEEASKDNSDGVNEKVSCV
D(2) dopamine receptor (Homo sapiens), sequence (P14416 whole entry, looked up): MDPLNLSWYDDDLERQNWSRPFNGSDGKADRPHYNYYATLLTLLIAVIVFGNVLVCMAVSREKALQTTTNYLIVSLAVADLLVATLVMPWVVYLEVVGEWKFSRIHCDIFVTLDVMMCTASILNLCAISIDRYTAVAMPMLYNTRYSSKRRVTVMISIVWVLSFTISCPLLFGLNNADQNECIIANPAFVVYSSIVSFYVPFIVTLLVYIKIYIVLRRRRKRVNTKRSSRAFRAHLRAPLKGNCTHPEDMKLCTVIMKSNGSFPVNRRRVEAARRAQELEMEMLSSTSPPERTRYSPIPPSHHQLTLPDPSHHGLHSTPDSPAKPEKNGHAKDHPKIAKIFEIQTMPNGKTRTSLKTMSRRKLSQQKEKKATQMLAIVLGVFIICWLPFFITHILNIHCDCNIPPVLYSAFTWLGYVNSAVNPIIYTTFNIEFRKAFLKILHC
KiSS-1 receptor (Homo sapiens), sequence (Q969F8 whole entry, looked up): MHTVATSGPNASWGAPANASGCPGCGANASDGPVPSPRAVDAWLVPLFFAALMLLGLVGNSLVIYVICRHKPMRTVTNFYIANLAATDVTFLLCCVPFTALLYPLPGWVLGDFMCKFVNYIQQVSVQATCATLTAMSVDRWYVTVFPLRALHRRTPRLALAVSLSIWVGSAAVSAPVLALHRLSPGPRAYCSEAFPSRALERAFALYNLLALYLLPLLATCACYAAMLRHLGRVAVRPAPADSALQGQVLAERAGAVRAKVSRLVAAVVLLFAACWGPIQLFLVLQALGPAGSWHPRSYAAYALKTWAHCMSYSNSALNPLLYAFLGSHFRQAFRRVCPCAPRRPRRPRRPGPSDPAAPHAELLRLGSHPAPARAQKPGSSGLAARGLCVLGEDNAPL
Beta-2 adrenergic receptor (Homo sapiens), sequence (P07550 whole entry, looked up): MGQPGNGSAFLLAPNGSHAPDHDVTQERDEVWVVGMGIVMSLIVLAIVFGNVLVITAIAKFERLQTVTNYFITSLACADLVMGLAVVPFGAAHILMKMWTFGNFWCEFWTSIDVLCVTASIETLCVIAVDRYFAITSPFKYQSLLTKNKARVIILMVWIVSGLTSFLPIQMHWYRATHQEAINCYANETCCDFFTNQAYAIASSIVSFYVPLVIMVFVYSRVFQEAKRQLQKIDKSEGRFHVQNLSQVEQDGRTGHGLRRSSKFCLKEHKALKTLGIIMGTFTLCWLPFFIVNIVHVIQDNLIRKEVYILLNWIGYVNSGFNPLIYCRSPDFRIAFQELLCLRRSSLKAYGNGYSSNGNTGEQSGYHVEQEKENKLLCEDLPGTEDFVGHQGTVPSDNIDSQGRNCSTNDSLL

Take `C[C@]12CCC(=O)C=C1[C@@H]1C[C@@H]1[C@H]1[C@@H]3[C@@H]4C[C@@H]4[C@@]4(CCC(=O)O4)[C@@]3(C)CC[C@@H]12`: the Potency entry in [1], in assay [2], in [3], in assay [4], in [5] and in assay [6] was “inactive” each time. The Potency entry in assay [7], in assay [8], in assay [9], in [10], in [11] and in assay [13] was “inactive” each time. Besides, the Potency result in [14], in assay [15], in [16] and in [17] was “inactive” each time. The Potency in assay [12] is 18.3 µM (active).
For the compound `CC(C)(C)CC(C)(C)c1ccc(OCCO)cc1`, the Potency result in assay [1], in assay [2], in assay [3], in [4], in [5] and in assay [18] was “inactive” throughout. For the same compound, the Potency entry in [6], in assay [7], in assay [8], in assay [9], in assay [10] and in [13] was “inactive” each time. Moreover, the Potency result in [14], in assay [16] and in assay [17] was “inactive” throughout.
Turning to `CC1(COc2ccc(CC3SC(=O)NC3=O)cc2)CCCCC1` (configuration not stated), the Potency result in [1], in assay [3], in assay [4], in assay [5], in [18] and in assay [7] was “inactive” throughout. Also, the Potency result in [8], in assay [9], in [14], in assay [15] and in [17] was “inactive” in each case. Besides, the Potency was 29.8 µM (active) in [2] and 12.8 µM (active) in [16].
`CCCCNCCCC`: the Potency entry in assay [1], in assay [2], in assay [3], in assay [4], in [5] and in [6] was “inactive” each time. For the same compound, the Potency result in assay [7], in assay [8], in [9], in assay [10], in [11] and in assay [12] was “inactive” throughout. For the same compound, the Potency entry in assay [13], in assay [19], in assay [20], in assay [14], in [15] and in assay [17] was “inactive” each time.
For `CN1CCN2c3ccccc3Cc3ccccc3C2C1` (configuration not stated), the Potency result in [1], in assay [2], in assay [3], in [4], in assay [5] and in [18] was “inactive” throughout. Moreover, the Potency entry in [7], in assay [9], in assay [19], in [20], in assay [14] and in assay [16] was “inactive” in each case. Further, the Potency entry in [17] was “inactive”.
On to `COc1cc(/C=C/C(=O)CC(=O)/C=C/c2ccc(O)c(OC)c2)ccc1O`, for which the Potency in [1] is 48.9 µM (active); in assay [2], 15.4 µM (active); in assay [6], 16.3 µM (active); in [8], 46.1 µM (active); in assay [11], 22 µM (active). For the same compound, the Potency result in [10], in [12], in assay [14] and in assay [16] was “inactive” each time.
For `CCCCNC1CC(C)(C)NC(C)(C)C1`, the Potency result in [1], in assay [2], in assay [3], in assay [4], in assay [5] and in assay [6] was “inactive” in each case. Also, the Potency result in [7], in assay [8], in assay [9], in [10], in [11] and in assay [12] was “inactive” in each case. Further, the Potency entry in [13], in assay [19], in assay [20], in [14], in assay [15] and in [16] was “inactive” each time. In addition, in [17], the Potency entry is “inactive”.
As to `CC(C)(C)c1ccc(OC2CCCCC2O)cc1` (configuration not stated), the Potency entry in assay [1], in assay [3], in assay [4], in [5], in assay [18] and in assay [6] was “inactive” in each case. Also, the Potency entry in assay [8], in assay [12], in [16] and in [17] was “inactive” in each case. Besides, the Potency in [2] is 38.6 µM (active); in [7], 1.62 µM (active); in [11], 43.6 µM (active).
